Columns and labels:
Assay in all cases: PBM binding z-score (relative to random genomic background probes); higher = stronger binding; sequences stand for … in GC…GCGATTGACAGCGTAGAATGAAGG
[1] = test system: PPARg:RXRa DBDmut IVT, anti-RXR (DBD mutation: RXRa K156A/R161A, NR concentration 270 nM, RXRa partner concentration 90 nM)
In short: (§1)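 Binding z-scores take random background probes as their reference. They come from custom Agilent 4×180K protein-binding microarrays incubated 1 h with ligand-free nuclear receptor dimers, with antibodies against each partner (one per run) detecting binding. Scanned fluorescence was regression-normalized.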

[2] = test system: PPARg:RXRa IVT, anti-PPARg (NR concentration 270 nM, RXRa partner concentration 90 nM)
In short: as §1

[3] = test system: PPARg DBDmut:RXRa IVT, anti-PPARg (DBD mutation: PPARg1 K132A/R137A, NR concentration 270 nM, RXRa partner concentration 90 nM)
In short: as §1

[4] = test system: PPARg DBDmut IVT, anti-PPARg (DBD mutation: PPARg1 K132A/R137A, NR concentration 270 nM)
In short: as §1

[5] = test system: PPARg homodimer (NR concentration 180 nM)
In short: as §1

[6] = test system: PXR:RXRa (NR concentration 270 nM, RXRa partner concentration 90 nM)
In short: as §1

[7] = test system: PXR homodimer (NR concentration 270 nM)
In short: as §1

[8] = test system: RARa:RXR (NR concentration 270 nM, RXRa partner concentration 90 nM)
In short: as §1

[9] = test system: RARa homodimer (NR concentration 270 nM)
In short: as §1

[10] = test system: RARb:RXRa (NR concentration 270 nM, RXRa partner concentration 90 nM)
In short: as §1

Sequence | PBM binding z-score [1] | PBM binding z-score [2] | PBM binding z-score [3] | PBM binding z-score [4] | PBM binding z-score [5] | PBM binding z-score [6] | PBM binding z-score [7] | PBM binding z-score [8] | PBM binding z-score [9] | PBM binding z-score [10]
CGGACTAGGTCATTGACAGGACAGTGAATAGTAA | 7.36 | 7.62 | 1.48 | 0.689 | 1.1 | 1.6 | 0.0677 | 2.12 | 0.305 | 3.53
AGTCAAAGTGCACTAGGTAACGTAAGATTCAGCT | 1.83 | 3.56 | 0.58 | -0.0287 | 0.167 | 0.215 | 0.189 | 0.315 | -0.372 | 1.53
GCATATAGGTAATACAATGTGAAAGTCCGATTGT | 4.03 | 2.5 | 1.42 | 1.13 | 0.581 | 0.112 | 0.544 | 0.557 | 0.819 | 0.0649
CCTACTGGGCCAAGAAAGGTCATTGATTCAGTGA | 3.49 | 3.92 | -0.232 | 0.143 | 2.98 | 5.1 | 1.18 | 5.31 | 1.75 | 3.89
ATCTCTAGGTAAAGATAGTTCAGTGCATGCAAAT | 2.3 | 1.49 | 1.11 | 1.06 | 0.899 | 1.1 | 1.29 | 0.26 | 0.906 | 0.853
TCTTGTAGATCAATAGAGGTCAAGAAAGTGCGCT | 1.9 | 2.9 | 1.22 | 0.341 | 1.79 | 5.53 | 1.38 | 4.29 | 0.852 | 3.26
CTCGAAAGGTCGTGCTCAGGTGAGTGTACCAAAC | 1.29 | 1.94 | -0.0151 | 0.438 | 1.83 | 3.52 | 0.0812 | 4.32 | 0.202 | 4.01
GCTAGTTGGTCAGTACAAGGTCACACACCGGTCG | 0.892 | 2.35 | -0.0423 | 0.196 | 2.2 | 3.74 | 1.58 | 3.91 | 0.633 | 3.36
AATAAAGGGTCACTAGGCCAGAGTAGGTACGAAT | 4.52 | 6.06 | 1.89 | 1.25 | 2.96 | 3.13 | 0.43 | 4.07 | 1.9 | 5.16
GGAACGAGGGCAAGTTGATAGCTGAGTTTGATGG | 3.45 | 2.67 | 0.246 | -0.342 | 0.0769 | 0.535 | 0.363 | 0.267 | -0.269 | 2.57
CCTACTGGGCCATTCAGAGGTCATTGGTCATATG | 3.85 | 4.26 | -0.0478 | 0.266 | 1.61 | 4.57 | 2.34 | 4.46 | 0.727 | 3.03
GCTAGTTGGTAAGTAAAAGGTCACACACCGGTCG | 0.354 | 3.04 | -0.0152 | 0.693 | 5.08 | 5.18 | 1.13 | 6.32 | 2.74 | 4.08
AGTCAAAGTTCACTAGCTAACGTAAGATTCAGCT | -0.129 | 1.99 | 0.927 | 0.426 | 1.85 | 3.57 | 1.99 | 2.79 | 0.935 | 4.56
TTACCAAGGTGAAAGGTCGTTGGTGCACGCCTTG | 3.18 | 5.34 | 0.205 | 0.977 | 2.46 | 4.31 | 0.449 | 6.09 | -0.639 | 3.31
ACTGTTAGTTGACTTAGGGCAACCGATACGACGC | 0.0464 | 0.607 | 0.909 | 0.844 | 0.977 | 0.277 | 0.341 | 0.582 | 0.354 | 1.04
GCTGCTAGGTCACCTGATGGTCAGCTAAAGCTCG | 4.7 | 4.09 | 0.447 | 0.446 | 1.57 | 1.2 | -0.963 | 2.67 | -0.925 | 3.86
ACAAGTTGGTCAGCTGAGGTCACACACAATTCGG | 1.87 | 2.89 | 0.789 | 1.03 | 2.69 | 5.44 | 2 | 4.44 | 1.01 | 3.65
GCTTACGGGTCAAAGGCTATAGCATGAATAGAAT | 3.78 | 4.33 | 0.463 | 0.898 | 1.36 | 3.22 | 0.0124 | 4.4 | -0.0609 | 3.69
CTACCAAGGTTAACAAGGTCGTTGATTACTATTC | 1.98 | 1.78 | 0.186 | 0.431 | 1.25 | 4.32 | 8.81 | 3.19 | 0.369 | 2.81
CAAACTAGGTCACCGGAACGTCAAAGTCCGCATG | 8.6 | 8.71 | 3.6 | 1.58 | 2.42 | 1.83 | 0.254 | 2.67 | 0.352 | 4.31
ACAGACAGGTGAGTGAAGGTAAATCAGCTGGACG | 0.437 | 0.547 | -0.117 | 0.0853 | 0.0194 | -0.359 | -0.168 | 0.0806 | -0.397 | 0.388
ATACCAAGCTGATCGTGAGGTCGTTGATACTAAC | -0.185 | 0.0581 | 0.404 | 0.536 | 0.45 | 1.49 | 1.06 | 1.26 | 0.317 | 0.454
GCTTGTAGATCAAGGTTATGAAAGACTAAGCTAA | 1.21 | 0.962 | 0.000562 | 0.0061 | 0.45 | 0.681 | -0.0933 | 0.915 | -0.0399 | 0.632
TGAATGAGGTTATAAGATCAGGAAACGTTGCAAA | 0.583 | 1.52 | 0.845 | 1.12 | 0.661 | 0.789 | 0.0316 | 1.46 | 0.238 | 1.15
